Experimental data reported in publication PMC7862700, “An all-to-all approach to the identification of sequence-specific readers for epigenetic DNA modifications on cytosine”.

Legend:
Assay in all cases: DAPPL (digital affinity profiling via proximity ligation, sequencing); 10 mM Tris-HCl pH 7.5, 50 mM NaCl, 1 mM DTT, 4% glycerol, room temperature, 30 min; GST-TFs on glutathione beads, 16-mer random dsDNA library, 0.1% formaldehyde crosslink after washing; high values mean tight binding
Conditions in all cases: protein: recombinant; tags: N-terminal GST; dsDNA, one strand shown
FLI1 = biological target: T1, FLI1 (Homo sapiens, UniProt Q01543 1-452)
T1 sequence: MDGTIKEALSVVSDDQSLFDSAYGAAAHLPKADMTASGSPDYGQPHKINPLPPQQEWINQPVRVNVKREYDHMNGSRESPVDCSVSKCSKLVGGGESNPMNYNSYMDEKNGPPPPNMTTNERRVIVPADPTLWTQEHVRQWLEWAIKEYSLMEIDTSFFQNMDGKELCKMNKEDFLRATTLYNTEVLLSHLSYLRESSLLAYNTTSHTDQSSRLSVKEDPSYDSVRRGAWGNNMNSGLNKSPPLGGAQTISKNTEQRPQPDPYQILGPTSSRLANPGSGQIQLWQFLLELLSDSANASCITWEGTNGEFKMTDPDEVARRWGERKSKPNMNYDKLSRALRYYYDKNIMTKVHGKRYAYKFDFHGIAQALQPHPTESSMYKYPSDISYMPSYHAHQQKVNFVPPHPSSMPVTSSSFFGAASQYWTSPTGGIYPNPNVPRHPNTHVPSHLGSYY
Summary of the method: (§1)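 Pools were built from human transcription factors expressed in yeast as GST fusions, captured on glutathione beads and DNA-barcoded, along with a tag-only sample. Incubation with 200 nmole of a 16-mer random double-stranded DNA library lasted 30 min at room temperature in Tris/NaCl/DTT/glycerol buffer, and was followed by washing, 0.1% formaldehyde crosslinking, proximity ligation, PCR amplification and Illumina NextSeq500 sequencing. Binding signal is the quotient of each hexamer's read frequency for a factor and its frequency for the tag-only sample.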

GABPA = biological target: T2, GABPA (Homo sapiens, UniProt Q06546 1-454)
T2 sequence: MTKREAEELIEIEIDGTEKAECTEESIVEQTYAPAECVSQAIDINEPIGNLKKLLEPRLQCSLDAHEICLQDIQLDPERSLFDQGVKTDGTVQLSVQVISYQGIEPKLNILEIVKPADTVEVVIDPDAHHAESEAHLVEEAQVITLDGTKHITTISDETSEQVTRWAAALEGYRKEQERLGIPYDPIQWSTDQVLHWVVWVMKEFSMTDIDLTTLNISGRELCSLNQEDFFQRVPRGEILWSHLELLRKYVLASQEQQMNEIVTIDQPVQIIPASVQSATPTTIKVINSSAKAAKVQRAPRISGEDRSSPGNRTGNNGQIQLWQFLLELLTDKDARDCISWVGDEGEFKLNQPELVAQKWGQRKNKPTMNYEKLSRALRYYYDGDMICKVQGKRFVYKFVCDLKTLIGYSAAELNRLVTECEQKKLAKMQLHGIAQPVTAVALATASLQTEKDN
Summary of the method: as §1

EHF = biological target: T3, EHF (Homo sapiens, UniProt Q9NZC4 1-300)
T3 sequence: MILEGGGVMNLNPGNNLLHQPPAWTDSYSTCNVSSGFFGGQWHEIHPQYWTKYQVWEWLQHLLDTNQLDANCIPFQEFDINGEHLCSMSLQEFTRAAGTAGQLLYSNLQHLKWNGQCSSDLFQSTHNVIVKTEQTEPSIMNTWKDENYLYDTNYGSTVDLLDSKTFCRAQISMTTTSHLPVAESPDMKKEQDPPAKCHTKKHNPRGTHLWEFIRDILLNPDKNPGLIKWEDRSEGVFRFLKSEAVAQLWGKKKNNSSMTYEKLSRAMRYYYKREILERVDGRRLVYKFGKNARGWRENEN
Summary of the method: as §1

ETV5 = ETV5 (Homo sapiens, UniProt P41161 1-510)
Summary of the method: as §1

ETV2 = biological target: T4, ETV2 (Homo sapiens, UniProt O00321 1-342)
T4 sequence: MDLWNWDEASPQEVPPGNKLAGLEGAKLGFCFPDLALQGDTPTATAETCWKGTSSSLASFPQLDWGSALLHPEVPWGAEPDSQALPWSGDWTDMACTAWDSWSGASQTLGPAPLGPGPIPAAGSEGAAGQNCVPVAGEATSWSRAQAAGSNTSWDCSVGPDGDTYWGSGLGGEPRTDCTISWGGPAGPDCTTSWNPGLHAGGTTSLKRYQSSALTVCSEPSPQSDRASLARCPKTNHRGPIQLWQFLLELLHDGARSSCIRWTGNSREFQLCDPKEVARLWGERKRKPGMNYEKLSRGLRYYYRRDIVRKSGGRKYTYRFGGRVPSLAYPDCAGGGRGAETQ
Summary of the method: as §1

ELF3 = biological target: T5, ELF3 (Homo sapiens, UniProt P78545 1-371)
T5 sequence: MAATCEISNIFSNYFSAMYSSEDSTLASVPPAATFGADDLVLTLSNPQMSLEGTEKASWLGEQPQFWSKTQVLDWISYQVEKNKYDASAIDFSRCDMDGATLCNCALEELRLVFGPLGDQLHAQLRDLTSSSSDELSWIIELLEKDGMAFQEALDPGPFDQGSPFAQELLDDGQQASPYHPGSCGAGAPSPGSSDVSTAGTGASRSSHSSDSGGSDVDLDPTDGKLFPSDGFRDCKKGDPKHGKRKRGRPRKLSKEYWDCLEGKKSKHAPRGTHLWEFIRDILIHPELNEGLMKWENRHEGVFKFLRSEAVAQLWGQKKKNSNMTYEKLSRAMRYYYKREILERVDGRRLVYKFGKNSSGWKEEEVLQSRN
Summary of the method: as §1

ERF = biological target: T6, ERF (Homo sapiens, UniProt P50548 1-548)
T6 sequence: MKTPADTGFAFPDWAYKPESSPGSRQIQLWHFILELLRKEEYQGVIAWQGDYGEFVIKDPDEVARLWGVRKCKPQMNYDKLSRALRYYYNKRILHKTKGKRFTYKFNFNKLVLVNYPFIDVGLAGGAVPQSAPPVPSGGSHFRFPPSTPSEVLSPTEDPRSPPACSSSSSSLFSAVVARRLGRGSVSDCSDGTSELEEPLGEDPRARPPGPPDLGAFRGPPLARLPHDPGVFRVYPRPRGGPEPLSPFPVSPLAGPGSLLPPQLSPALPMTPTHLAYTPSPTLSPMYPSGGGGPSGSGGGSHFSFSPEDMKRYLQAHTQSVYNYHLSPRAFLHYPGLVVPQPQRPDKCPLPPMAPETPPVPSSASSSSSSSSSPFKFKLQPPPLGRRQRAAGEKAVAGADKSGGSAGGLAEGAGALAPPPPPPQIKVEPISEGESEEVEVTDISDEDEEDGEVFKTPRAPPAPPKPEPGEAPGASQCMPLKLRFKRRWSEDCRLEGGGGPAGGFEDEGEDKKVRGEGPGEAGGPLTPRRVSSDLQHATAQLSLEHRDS
Summary of the method: as §1

ETV7 = biological target: T7, ETV7 (Homo sapiens, UniProt Q9Y603 1-341)
T7 sequence: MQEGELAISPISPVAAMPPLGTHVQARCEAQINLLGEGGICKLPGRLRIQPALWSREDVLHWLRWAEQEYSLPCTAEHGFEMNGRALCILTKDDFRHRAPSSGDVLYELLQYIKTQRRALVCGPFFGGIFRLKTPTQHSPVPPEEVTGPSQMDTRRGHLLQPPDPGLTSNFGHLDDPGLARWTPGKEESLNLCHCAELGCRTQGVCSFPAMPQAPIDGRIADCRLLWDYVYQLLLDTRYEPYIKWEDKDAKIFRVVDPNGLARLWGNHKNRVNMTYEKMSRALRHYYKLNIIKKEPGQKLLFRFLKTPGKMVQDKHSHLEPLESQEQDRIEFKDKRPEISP
Summary of the method: as §1

ELK1 = biological target: T8, ELK1 (Homo sapiens, UniProt P19419 1-428)
T8 sequence: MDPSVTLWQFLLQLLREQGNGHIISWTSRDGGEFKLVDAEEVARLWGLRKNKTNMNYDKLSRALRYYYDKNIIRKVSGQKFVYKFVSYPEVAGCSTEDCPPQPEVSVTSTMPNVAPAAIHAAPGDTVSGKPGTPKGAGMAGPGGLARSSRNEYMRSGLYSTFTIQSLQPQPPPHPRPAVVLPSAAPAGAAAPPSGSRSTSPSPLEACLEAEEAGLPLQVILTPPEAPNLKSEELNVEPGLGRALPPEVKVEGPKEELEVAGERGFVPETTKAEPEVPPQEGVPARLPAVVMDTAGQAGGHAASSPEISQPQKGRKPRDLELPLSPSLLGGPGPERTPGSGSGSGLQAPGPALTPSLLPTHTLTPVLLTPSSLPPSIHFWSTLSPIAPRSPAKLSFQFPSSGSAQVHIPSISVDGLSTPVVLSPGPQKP
Summary of the method: as §1

ELF1 = ELF1 (Homo sapiens, UniProt P32519 1-619)
Summary of the method: as §1

SPIB = SPIB (Homo sapiens, UniProt Q01892 1-262)
Summary of the method: as §1

ETV3 = biological target: T9, ETV3 (Homo sapiens, UniProt P41162-2 1-143)
T9 sequence: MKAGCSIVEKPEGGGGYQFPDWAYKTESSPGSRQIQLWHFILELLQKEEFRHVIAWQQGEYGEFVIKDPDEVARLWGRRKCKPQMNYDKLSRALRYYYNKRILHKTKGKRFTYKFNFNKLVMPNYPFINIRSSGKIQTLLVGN
Summary of the method: as §1

SPI1 = SPI1 (Homo sapiens, UniProt P17947 1-270)
Summary of the method: as §1

Sequence of ETV5 (P41161 whole entry): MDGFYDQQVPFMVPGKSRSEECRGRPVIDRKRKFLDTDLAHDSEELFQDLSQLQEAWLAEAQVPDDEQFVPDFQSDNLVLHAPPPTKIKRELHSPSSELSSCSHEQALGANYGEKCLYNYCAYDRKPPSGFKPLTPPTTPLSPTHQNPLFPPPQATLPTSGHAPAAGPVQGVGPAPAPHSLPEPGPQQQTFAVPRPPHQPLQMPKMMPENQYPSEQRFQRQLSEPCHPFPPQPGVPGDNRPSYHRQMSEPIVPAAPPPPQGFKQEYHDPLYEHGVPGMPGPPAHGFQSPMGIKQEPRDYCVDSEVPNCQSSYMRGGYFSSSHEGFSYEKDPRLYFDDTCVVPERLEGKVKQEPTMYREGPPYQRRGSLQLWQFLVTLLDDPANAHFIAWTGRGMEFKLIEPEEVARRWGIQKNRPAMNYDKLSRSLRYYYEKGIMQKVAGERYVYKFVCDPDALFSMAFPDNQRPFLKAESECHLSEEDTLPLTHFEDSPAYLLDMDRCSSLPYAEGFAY
Sequence of SPIB (Q01892 whole entry): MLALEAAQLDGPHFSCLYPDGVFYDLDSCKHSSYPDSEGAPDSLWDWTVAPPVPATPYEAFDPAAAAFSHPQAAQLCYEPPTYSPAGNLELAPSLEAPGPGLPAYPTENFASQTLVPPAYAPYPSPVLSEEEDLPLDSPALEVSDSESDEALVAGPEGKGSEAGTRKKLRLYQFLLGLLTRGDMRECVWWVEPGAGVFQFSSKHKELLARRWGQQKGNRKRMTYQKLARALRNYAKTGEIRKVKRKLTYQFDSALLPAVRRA
Sequence of ELF1 (P32519 whole entry): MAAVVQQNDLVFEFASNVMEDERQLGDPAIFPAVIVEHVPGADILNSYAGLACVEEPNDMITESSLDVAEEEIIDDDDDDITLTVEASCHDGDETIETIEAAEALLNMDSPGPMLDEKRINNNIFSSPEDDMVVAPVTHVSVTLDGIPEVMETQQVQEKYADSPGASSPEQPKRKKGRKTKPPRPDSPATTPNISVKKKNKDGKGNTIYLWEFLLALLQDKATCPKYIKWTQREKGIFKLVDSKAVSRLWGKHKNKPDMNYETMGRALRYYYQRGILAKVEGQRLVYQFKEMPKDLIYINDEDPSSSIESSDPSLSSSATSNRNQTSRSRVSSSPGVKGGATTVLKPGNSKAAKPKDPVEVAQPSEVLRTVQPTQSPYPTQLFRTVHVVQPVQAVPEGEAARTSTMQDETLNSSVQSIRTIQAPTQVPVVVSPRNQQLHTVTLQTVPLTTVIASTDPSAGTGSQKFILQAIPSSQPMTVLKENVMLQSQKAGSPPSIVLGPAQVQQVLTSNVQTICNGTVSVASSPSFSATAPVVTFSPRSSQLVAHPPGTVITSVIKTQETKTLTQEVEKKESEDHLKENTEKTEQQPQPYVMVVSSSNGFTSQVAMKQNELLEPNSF

Sequence | binding signal (FLI1) | binding signal (GABPA) | binding signal (EHF) | binding signal (ETV5) | binding signal (ETV2) | binding signal (ELF3) | binding signal (ERF) | binding signal (ETV7) | binding signal (ELK1) | binding signal (ELF1) | binding signal (SPIB) | binding signal (ETV3) | binding signal (SPI1)
TGGGTA | 1.04 fold enrichment (6-mer frequency, TF over GST control) | 1.05 fold enrichment (6-mer frequency, TF over GST control) | 1.01 fold enrichment (6-mer frequency, TF over GST control) | 1.02 fold enrichment (6-mer frequency, TF over GST control) | 1.14 fold enrichment (6-mer frequency, TF over GST control) | 1.1 fold enrichment (6-mer frequency, TF over GST control) | 1.14 fold enrichment (6-mer frequency, TF over GST control) | 1.01 fold enrichment (6-mer frequency, TF over GST control) | – | – | – | – | –
GGTATG | 1.01 fold enrichment (6-mer frequency, TF over GST control) | – | – | 1.01 fold enrichment (6-mer frequency, TF over GST control) | 1.05 fold enrichment (6-mer frequency, TF over GST control) | – | – | 1.01 fold enrichment (6-mer frequency, TF over GST control) | 1.03 fold enrichment (6-mer frequency, TF over GST control) | 1.01 fold enrichment (6-mer frequency, TF over GST control) | 1.02 fold enrichment (6-mer frequency, TF over GST control) | 1.02 fold enrichment (6-mer frequency, TF over GST control) | –
TTGGCG | 1.07 fold enrichment (6-mer frequency, TF over GST control) | 1.02 fold enrichment (6-mer frequency, TF over GST control) | – | 1.02 fold enrichment (6-mer frequency, TF over GST control) | – | – | 1.01 fold enrichment (6-mer frequency, TF over GST control) | – | – | – | 1.13 fold enrichment (6-mer frequency, TF over GST control) | – | 1.05 fold enrichment (6-mer frequency, TF over GST control)
